Assay results taken from PubChem BioAssay (Tox21).
Values without a mark were called inactive. Records with an inconclusive call do not appear. Entries that show only a call come without a potency. The source made the active and inactive calls. Unless noted, calls follow the shape of the dose curve; as a rule, active = well fitted curve in the direction sought with a large enough effect in the repeat runs; inconclusive = weak or mixed curves; inactive = no such curve, though single readings can be large; an effect the other way counts as inactive or inconclusive.

What was measured:
[1] = biological target: Thyrotropin receptor (Homo sapiens) (UniProt P16473); experiment: qHTS assay to identify small molecule antagonists of the thyroid stimulating hormone receptor (TSHR) signaling pathway (AID 1259385; calls by dose curve; also: nearly all actives have a fitted effect of over 20% in size)
Sequence of Thyrotropin receptor (Homo sapiens) (P16473 whole entry, looked up): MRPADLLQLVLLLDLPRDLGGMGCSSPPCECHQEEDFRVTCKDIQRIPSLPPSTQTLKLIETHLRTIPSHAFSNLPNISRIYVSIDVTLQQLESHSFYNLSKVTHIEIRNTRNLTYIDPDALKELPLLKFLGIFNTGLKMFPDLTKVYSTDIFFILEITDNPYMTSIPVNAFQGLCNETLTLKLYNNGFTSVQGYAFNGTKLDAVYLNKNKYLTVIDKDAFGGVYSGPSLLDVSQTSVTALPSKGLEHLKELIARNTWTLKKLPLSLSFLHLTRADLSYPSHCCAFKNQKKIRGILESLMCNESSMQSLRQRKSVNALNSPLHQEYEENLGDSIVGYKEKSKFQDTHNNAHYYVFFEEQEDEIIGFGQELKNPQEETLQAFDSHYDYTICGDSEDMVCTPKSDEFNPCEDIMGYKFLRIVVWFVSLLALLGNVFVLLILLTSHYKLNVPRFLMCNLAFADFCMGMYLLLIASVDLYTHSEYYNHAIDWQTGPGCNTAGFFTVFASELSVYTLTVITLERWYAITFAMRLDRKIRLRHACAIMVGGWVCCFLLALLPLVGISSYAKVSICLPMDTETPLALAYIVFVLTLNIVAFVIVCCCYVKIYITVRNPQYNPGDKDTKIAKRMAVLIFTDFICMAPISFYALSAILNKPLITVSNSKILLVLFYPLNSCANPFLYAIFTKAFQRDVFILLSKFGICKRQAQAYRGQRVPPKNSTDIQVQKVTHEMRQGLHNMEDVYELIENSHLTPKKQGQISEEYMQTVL
Procedure, shortened: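 Antagonist mode: compound-treated TSHR-expressing HEK293 cells were stimulated with 1.5 ng/mL TSH (final) in presence of Ro20-1724 for 30 min at RT. HTRF cAMP detection after 1 h; each compound tested at 15 concentrations, triplicate.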

[2] = qHTS assay to identify small molecule agonists of the estrogen receptor alpha (ER-alpha) signaling pathway in the presence of an antagonist - cell viability counter screen (AID 1259386);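 also: series mostly up to about 92 µM; cells exposed to compounds for 22 h at 37 °C before the viability read; nearly all actives have a fitted effect of over 30% in size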
Procedure, shortened: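 ICI-182,780 at 10.0nM final accompanies the compound titration (15 concentrations, 22hr, 37C) on VM7Luc4E2 cells. The CellTiter-Fluor fluorescence readout runs in the same wells as the luciferase assay.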

[3] = biological target: Progesterone receptor (Homo sapiens) (UniProt P06401); experiment: qHTS assay to identify small molecule agonists of the progesterone receptor (PR) signaling pathway (AID 1346784; calls by dose curve; also: nearly all actives have a fitted effect of over 30% in size)
Sequence of Progesterone receptor (Homo sapiens) (P06401 whole entry, looked up): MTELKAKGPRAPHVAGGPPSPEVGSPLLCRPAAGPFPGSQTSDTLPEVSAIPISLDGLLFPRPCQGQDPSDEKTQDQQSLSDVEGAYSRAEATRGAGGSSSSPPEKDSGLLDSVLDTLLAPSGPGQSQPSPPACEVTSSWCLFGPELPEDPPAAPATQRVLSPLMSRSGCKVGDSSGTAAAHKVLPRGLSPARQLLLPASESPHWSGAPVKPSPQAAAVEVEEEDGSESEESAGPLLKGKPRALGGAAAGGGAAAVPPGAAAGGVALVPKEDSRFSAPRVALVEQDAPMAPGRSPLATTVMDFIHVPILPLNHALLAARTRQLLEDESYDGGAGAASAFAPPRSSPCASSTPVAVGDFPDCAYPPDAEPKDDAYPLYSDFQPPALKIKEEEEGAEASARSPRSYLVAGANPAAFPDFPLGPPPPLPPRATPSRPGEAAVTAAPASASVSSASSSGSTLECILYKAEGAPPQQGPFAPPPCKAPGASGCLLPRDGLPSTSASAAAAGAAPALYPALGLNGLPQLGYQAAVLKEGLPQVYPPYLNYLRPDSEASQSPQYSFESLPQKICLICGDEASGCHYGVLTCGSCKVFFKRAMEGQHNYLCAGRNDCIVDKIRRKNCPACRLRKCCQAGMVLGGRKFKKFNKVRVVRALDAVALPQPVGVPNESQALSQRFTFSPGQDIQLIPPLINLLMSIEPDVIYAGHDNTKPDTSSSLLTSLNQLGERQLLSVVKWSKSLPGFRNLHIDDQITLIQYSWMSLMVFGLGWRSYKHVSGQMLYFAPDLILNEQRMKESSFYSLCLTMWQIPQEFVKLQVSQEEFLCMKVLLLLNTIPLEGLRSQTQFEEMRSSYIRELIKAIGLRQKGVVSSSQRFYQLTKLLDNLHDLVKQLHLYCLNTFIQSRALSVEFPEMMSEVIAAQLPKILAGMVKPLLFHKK
Procedure, shortened: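 Beta-lactamase reporter read-out: after 16 hr compound treatment at 37C and a further 2 hr at room temperature with LiveBLAzer B/G FRET substrate, fluorescence was measured in PR-UAS-bla HEK 293T cells grown in 2% charcoal-stripped serum.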

[4] = biological target: Progesterone receptor (Homo sapiens) (UniProt P06401); experiment: qHTS assay to identify small molecule antagonists of the progesterone receptor (PR) signaling pathway (AID 1346795; active = well fitted inhibition curve with a large enough effect in the signal ratio in the repeat runs, not every such curve was filed as active; the % refers to the signal ratio)
Procedure, shortened: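 Read-out is fluorescence from the LiveBLAzer B/G FRET substrate, cleaved by a UAS-controlled beta-lactamase in PR-UAS-bla HEK293T cells after 16 hr exposure to compound plus 1 nM promegestone (final), followed by 2 hr at room temperature.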

[5] = qHTS assay to identify small molecule agonists of the progesterone receptor (PR) signaling pathway - cell viability counter screen (AID 1346799; calls by dose curve; also: nearly all actives have a fitted effect of over 45% in size)
Procedure, shortened: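 Luminescence from CellTiter-Glo, added after the beta-lactamase FRET read in the same wells, gave cytotoxicity in PR-UAS-bla HEK293T cells treated with compounds for 16 hr at 37C.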

[6] = qHTS assay to identify small molecule antagonists of the TGF-beta/Smad signaling pathway - cell viability counter screen (AID 1346824); also: nearly all actives have a fitted effect of over 50% in size
Procedure, shortened: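 Cytotoxicity counter-screen run in the same wells as the beta-lactamase Smad reporter read: CellTiter-Glo luminescence after 30 min at room temperature. HEK 293T SBE-bla cells had 5 hr compound exposure at 37 C with TGF-beta1 (0.25 ng/mL stock).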

[7] = qHTS assay to identify small molecule agonists of the TGF-beta/Smad signaling pathway (AID 1346859; active = well fitted activation curve with a large enough effect in the signal ratio in the repeat runs, not every such curve was filed as active; the % refers to the signal ratio; also: series mostly up to about 77 µM)
Procedure, shortened: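 SBE-bla HEK 293T, 4,000 cells/well, plated o/n; cpd in DMSO, 5 hr, 37 C/5% CO2; B/G FRET substrate 2 hr RT; ex 405, em 460/530 nm.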

[8] = biological target: Thyrotropin-releasing hormone receptor (Homo sapiens) (UniProt P34981); experiment: qHTS assay to identify small molecule antagonists of the thyrotropin-releasing hormone receptor (TRHR) signaling pathway (AID 1346877; active = well fitted inhibition curve with a large enough effect in the repeat runs, not every such curve was filed as active; also: series mostly up to about 51 µM)
Sequence of Thyrotropin-releasing hormone receptor (Homo sapiens) (P34981 whole entry, looked up): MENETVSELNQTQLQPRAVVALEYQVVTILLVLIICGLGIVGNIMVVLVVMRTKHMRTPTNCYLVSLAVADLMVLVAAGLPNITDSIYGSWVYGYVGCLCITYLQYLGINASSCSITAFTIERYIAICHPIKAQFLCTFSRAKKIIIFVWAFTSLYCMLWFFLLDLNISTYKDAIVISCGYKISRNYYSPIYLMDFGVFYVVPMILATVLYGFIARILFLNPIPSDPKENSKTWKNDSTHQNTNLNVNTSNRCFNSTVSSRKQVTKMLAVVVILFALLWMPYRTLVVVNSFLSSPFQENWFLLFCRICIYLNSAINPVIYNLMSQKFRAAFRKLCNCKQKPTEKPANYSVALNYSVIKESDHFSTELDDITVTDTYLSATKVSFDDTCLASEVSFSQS
Procedure, shortened: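 Screening used HEK293 cells engineered with TRHR, with a brief 5 min room-temperature compound exposure preceding addition of TRH to 1 nM. The read-out was kinetic calcium-dye fluorescence, concentration-response from 15 doses in triplicate.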

[9] = biological target: Thyrotropin-releasing hormone receptor (Homo sapiens) (UniProt P34981); experiment: qHTS assay to identify small molecule agonists of the thyrotropin-releasing hormone receptor (TRHR) signaling pathway (AID 1346891; calls by dose curve; also: series mostly up to about 58 µM)
Procedure, shortened: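 Intracellular calcium rise, read as fluorescence every second for 3 min, served as the agonist signal in dye-loaded HEK293 cells expressing TRHR; each compound ran at 15 concentrations in triplicate.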

[10] = Human pregnane X receptor (PXR) small molecule agonists, qHTS cell viability counter screen (AID 1346977); also: nearly all actives have a fitted effect of over 50% in size
Procedure, shortened: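 PXR-Luc HepG2, 2,000 cells/well, 5% charcoal-stripped FBS; 5hr settle; cpd 24hr, 37C/5% CO2; CellTiter-Fluor at 23hr, read 1hr later (fluorescence).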

[11] = Caspase-3/7 induction in HepG2 cells by small molecules, qHTS assay (AID 1346978); also: nearly all actives have a fitted effect of over 15% in size
Procedure, shortened: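 Caspase-3/7 induction was measured by Caspase-Glo 3/7 luminescence (30 min, room temperature) after a 17 hr compound exposure of wild-type HepG2 cells seeded at 2,000 per well and pre-incubated 5 hr.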

[12] = Caspase-3/7 induction in CHO-K1 cells by small molecules, qHTS cell viability counter screen (AID 1346979); also: nearly all actives have a fitted effect of over 35% in size
Procedure, shortened: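 Cells (CHO-K1, wild type) are plated at 1,500 per well and incubated 5hr. Test compounds in DMSO are then pinned in, followed by 16hr at 37C and 5% CO2. Viability is read by CellTiter-Fluor fluorescence after 1hr.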

[13] = Caspase-3/7 induction in CHO-K1 cells by small molecules, qHTS assay (AID 1346980); also: nearly all actives have a fitted effect of over 15% in size
Procedure, shortened: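 Luminescent Caspase-Glo 3/7 read (30min, room temperature) quantified apoptosis induction. Cells were wild-type CHO-K1, treated with compound for 17hr at 37 C and 5% CO2.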

[14] = Caspase-3/7 induction in HepG2 cells by small molecules, qHTS cell viability counter screen (AID 1346981); also: series mostly up to about 92 µM; nearly all actives have a fitted effect of over 30% in size
Procedure, shortened: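 Multiplexed with the caspase-3/7 assay: HepG2 cells, 16 hr compound treatment, CellTiter-Fluor viability detection by fluorescence.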

[15] = biological target: Nuclear receptor subfamily 1 group I member 2 (Homo sapiens) (UniProt O75469); experiment: Human pregnane X receptor (PXR) small molecule agonists, qHTS assay (AID 1346982); also: nearly all actives have a fitted effect of over 35% in size; also: potency is read from the fitted curve at half-maximal effect
Sequence of Nuclear receptor subfamily 1 group I member 2 (Homo sapiens) (O75469 whole entry, looked up): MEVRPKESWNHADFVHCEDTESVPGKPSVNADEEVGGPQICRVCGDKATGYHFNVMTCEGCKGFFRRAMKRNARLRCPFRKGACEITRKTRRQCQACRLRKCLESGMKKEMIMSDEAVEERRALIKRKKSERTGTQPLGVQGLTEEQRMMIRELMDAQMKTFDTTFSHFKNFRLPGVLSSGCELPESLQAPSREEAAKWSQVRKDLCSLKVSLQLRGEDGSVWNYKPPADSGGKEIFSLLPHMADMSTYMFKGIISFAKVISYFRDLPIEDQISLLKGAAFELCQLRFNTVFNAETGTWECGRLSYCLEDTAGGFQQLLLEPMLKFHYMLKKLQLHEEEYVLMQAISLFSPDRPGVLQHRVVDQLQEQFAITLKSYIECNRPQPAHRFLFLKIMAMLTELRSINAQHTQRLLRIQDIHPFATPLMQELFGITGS
Procedure, shortened: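 We seeded PXR-Luc HepG2 cells in assay medium containing 5% charcoal-stripped FBS, added compounds 5 hr later, incubated 24 hr, and read luminescence with ONE-Glo reagent.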

[16] = biological target: Cytochrome P450 2D6 (Homo sapiens) (UniProt P10635); experiment: Cytochrome P450 Family 2 Subfamily D Member 6 (CYP2D6) small molecule antagonists: luciferase reporter qHTS assay (AID 1671196); also: series mostly up to about 120 µM; nearly all actives have a fitted effect of over 50% in size
Sequence of Cytochrome P450 2D6 (Homo sapiens) (P10635 whole entry, looked up): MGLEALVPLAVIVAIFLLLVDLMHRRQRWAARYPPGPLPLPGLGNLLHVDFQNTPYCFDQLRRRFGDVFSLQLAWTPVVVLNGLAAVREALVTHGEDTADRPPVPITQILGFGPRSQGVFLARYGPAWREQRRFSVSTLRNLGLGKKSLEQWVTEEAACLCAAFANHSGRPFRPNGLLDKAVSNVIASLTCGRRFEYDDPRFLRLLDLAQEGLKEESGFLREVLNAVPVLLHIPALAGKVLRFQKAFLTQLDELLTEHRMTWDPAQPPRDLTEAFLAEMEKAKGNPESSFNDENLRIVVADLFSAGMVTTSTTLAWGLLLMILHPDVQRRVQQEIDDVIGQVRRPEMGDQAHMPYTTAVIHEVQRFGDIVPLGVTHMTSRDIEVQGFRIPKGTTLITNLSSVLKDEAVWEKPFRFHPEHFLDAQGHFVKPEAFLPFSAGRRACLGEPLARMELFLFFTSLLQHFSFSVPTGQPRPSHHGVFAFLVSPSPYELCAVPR
Procedure, shortened: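 Luminescence (RLU), read 20 min after detection reagent, indicated CYP2D6 conversion of proluciferin to luciferin during a 1 h NADPH-dependent reaction at room temperature.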

[17] = qHTS assay to identify small molecule agonists of the TGF-beta/Smad signaling pathway - cell viability counter screen (AID 1346829); also: top concentration of the series differs between compounds; nearly all actives have a fitted effect of over 45% in size
Procedure, shortened: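 Here the cytotoxicity of library compounds is measured in SBE-bla HEK 293T cells treated for 5 hr, using CellTiter-Glo added to wells already read for the beta-lactamase reporter.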

[18] = biological target: Nuclear receptor subfamily 1 group I member 2 (Rattus norvegicus) (UniProt Q9R1A7); experiment: Rat pregnane X receptor (rPXR) activation by small molecules, qHTS assay (AID 1346983); settings: rPXR luciferase reporter cells, One-Glo luminescence, 24 h; max activation: hits give high values; also: nearly all actives have a fitted effect of over 20% in size
Sequence of Nuclear receptor subfamily 1 group I member 2 (Rattus norvegicus) (Q9R1A7 whole entry, looked up): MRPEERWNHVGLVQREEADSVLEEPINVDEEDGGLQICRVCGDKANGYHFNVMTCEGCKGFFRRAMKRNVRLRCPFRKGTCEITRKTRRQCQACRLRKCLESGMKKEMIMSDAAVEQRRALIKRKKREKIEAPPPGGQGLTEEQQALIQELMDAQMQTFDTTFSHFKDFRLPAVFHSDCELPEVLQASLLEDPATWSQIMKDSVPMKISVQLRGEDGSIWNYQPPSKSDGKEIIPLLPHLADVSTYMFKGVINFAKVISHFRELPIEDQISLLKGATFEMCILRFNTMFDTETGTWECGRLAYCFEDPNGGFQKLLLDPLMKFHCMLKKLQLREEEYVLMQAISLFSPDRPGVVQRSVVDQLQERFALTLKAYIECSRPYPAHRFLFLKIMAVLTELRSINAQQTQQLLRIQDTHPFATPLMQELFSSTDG
Procedure, shortened: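 Luminescent readout (One-Glo luciferase, 30 min room temperature) followed 24 hr compound treatment at 37 C of rPXR cells plated 2,000 per well and preincubated 5hr; qHTS format with compounds delivered in DMSO.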

[19] = biological target: Nuclear receptor subfamily 1 group I member 2 (Homo sapiens) (UniProt O75469); experiment: CYP3A4 induction through human pregnane X receptor (PXR) by small molecules, qHTS assay (AID 1346984); also: nearly all actives have a fitted effect of over 40% in size
Procedure, shortened: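 qHTS, concentration-response format: HepG2 DPX-2 line, PXR/CYP3A4-luc. Exposure 24 h, 37C. Substrate Luciferin-IPA 3uM final, 3 h. Detection One-Glo, 30 min RT.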

Row | Structure (SMILES) | Potency [1] | Potency [2] | Potency [3] | Potency [4] | Potency [5] | outcome [6] | Potency [7] | outcome [8] | outcome [9] | Potency [10] | Potency [11] | Potency [12] | outcome [13] | Potency [14] | Potency [15] | Potency [16] | Potency [17] | max activation [18] [%] | Potency [19]
1 | BrC(Br)C(Br)Br | inactive | inactive | inactive | inactive | inactive | inactive | inactive | inactive | inactive | inactive | inactive | inactive | inactive | inactive | inactive | inactive | – | – | –
2 | CCCc1nc2c(C)cc(-c3nc4ccccc4n3C)cc2n1Cc1ccc(-c2ccccc2C(=O)O)cc1 | inactive | inactive | inactive | inactive | inactive | inactive | – | inactive | inactive | inactive | inactive | – | inactive | – | – | inactive | inactive | -2.19 | –
3 | Cc1cccc(C)c1NC(=O)c1cc(S(N)(=O)=O)c(Cl)cc1O | inactive | inactive | inactive | inactive | inactive | inactive | inactive | inactive | inactive | inactive | inactive | inactive | inactive | inactive | inactive | inactive | inactive | – | –
4 | CN1C(CSCC(F)(F)F)Nc2cc(Cl)c(S(N)(=O)=O)cc2S1(=O)=O (centres undefined) | inactive | inactive | inactive | inactive | inactive | inactive | inactive | – | – | inactive | inactive | inactive | inactive | inactive | 29.8 µM (active) | inactive | inactive | – | –
5 | CC(C)(O)c1coc(S(=O)(=O)NC(=O)Nc2c3c(cc4c2CCC4)CCC3)c1 | inactive | inactive | inactive | inactive | inactive | inactive | inactive | inactive | inactive | inactive | inactive | inactive | inactive | inactive | inactive | inactive | inactive | – | –
6 | Cc1ccc(S(=O)(=O)NC(=O)NC2CCCCC2)cc1 | inactive | inactive | inactive | inactive | inactive | inactive | inactive | inactive | inactive | inactive | inactive | inactive | inactive | inactive | inactive | inactive | inactive | -5.99 | inactive
7 | Cc1cn([C@H]2C[C@H](F)[C@@H](CO)O2)c(=O)[nH]c1=O | inactive | inactive | inactive | inactive | inactive | inactive | inactive | – | – | inactive | inactive | inactive | inactive | inactive | inactive | – | inactive | -7.91 | inactive
